# Inconclusive results are not listed. Values without a mark were called inactive. The source made the active and inactive calls. Calls come from the whole dose curve; as a rule, active = well fitted activation curve with a large enough effect in the repeat runs; inconclusive = weak or mixed curves; inactive = flat fitted curve, though single readings scatter.
# Experiment: Caspase-3/7 induction in HepG2 cells by small molecules, qHTS assay (AID 1346978); note: nearly all actives have a fitted effect of over 15% in size
# Details: HepG2 caspase-3/7 activation, Caspase-Glo luminescence, 17 h; series mostly up to 92.4 µM; caspase activation: at the top concentration
# Excerpt: National Center for Advancing Translational Sciences [NCATS] NIH Chemical Genomics Center [NCGC] U.S. Environmental Protection Agency [EPA] National Institutes of Environmental Health Sciences [NIEHS] National Toxicology Program [NTP] Assay overview: Apoptosis is a process of programmed cell death and plays a central role in the development of multicellular organisms. It is a highly regulated process and induces cell death by activating caspases, which are the members of cysteine aspartic acid-specific protease (caspase) family. Caspases involved in apoptosis are classified by their mechanism of action as initiator caspases (caspase-2, -8, -9 and -10) and executioner caspases (caspase-3, -6, and -7). Inhibition of apoptosis results in number of cancers, autoimmune diseases, inflammatory diseases and viral infection. To identify small molecule compounds that induce apoptosis, a homogeneous, luminescent Caspase-Glo 3/7 assay was used. Wild type HepG2 cells were used to screen Tox21 libraries for identifying caspase-3/7 activity inducers.
# Assay Protocol Summary: HepG2 cells were dispensed at 2,000 per well in 5uL of culture medium into white solid bottom 1536-well plates (Corning Life Sciences, Corning, NY) using a Multidrop Combi (Thermo Scientific, Waltham, MA) dispenser. The assay plates were incubated at 37 C and 5% CO2 for 5hr, and then 23nL of compounds dissolved in DMSO and positive control were transferred using a Pintool station (Wako, San Diego, CA). The assay plates were incubated at 37C and 5% CO2 for 17hr. For caspase-3/7 activity read, 4uL of Caspase-Glo 3/7 reagent (Promega Corporation, Madison, WI) was added to each well of the assay plates using Flying Reagent Dispenser (FRD, Aurora Discovery, San Diego, CA) and incubated the assay plates at room temperature for 30min. The luminescence signal was quantified using a ViewLux plate reader (Perkin Elmer, Shelton, CT).
# % is set by controls: 0 for no effect and ±100 for the full control effect; potency is the fitted concentration of half-maximal effect.
Compound,caspase activation,Potency
CC(C)(C(=O)c1cccnc1)c1cccnc1,0.302% [at 42.5 µM],–
Cc1ccc(Nc2c(F)cccc2Cl)c(CC(=O)O)c1,-1.13% [at 42.5 µM],–
CC(=O)Oc1cccc(O)c1,-0.286% [at 42.5 µM],–
CC1CCCO1 (stereo not given),-3.01%,–
CCCOC(=O)c1c(Cl)c(Cl)c(Cl)c(Cl)c1C(=O)OCCC,0.0967%,–
CC(C)C1CCC(C(=O)N[C@H](Cc2ccccc2)C(=O)O)CC1 (stereo not given in full),1.24% [at 42.5 µM],–
O=C(O)/C=C/c1ccc(O)c(O)c1,-0.593%,–
C=CC(=O)O,2.54% [at 42.5 µM],–
CCCCCc1ccco1,0.884% [at 42.5 µM],–
Cc1cc(CCCOc2c(C)cc(-c3noc(C(F)(F)F)n3)cc2C)on1,0.172% [at 42.5 µM],–
CC(C)C(=O)OCCOc1ccccc1,-0.991%,–
Nc1ccc(S(=O)(=O)NCc2ccccc2)cc1,0.322% [at 42.5 µM],–
COc1ccc(-c2cc(=S)ss2)cc1,-7.07% [at 42.5 µM],–
CC(C)OC(=O)c1ccccc1C(=O)OC(C)C,0.856%,–
CN1C(CSCC(F)(F)F)Nc2cc(Cl)c(S(N)(=O)=O)cc2S1(=O)=O (stereo not given),-0.385% [at 42.5 µM],–
C1=CCC2CC=CC2C1 (stereo not given),0.639%,–
CCCCCCCC/C=C\CCCCCCCC(=O)OCCO,-0.334%,–
CSSc1ccoc1C,-1.16%,–
COC(CC(C)CCCC(C)(C)O)OC (stereo not given),-0.0089%,–
CC(C)CC(O)CC(C)C,-0.787%,–

Compound,caspase activation,Potency
CCc1ccc(C)cc1,0.479%,–
COc1ccc(/C=C/C(=O)c2ccc(OC)cc2OC)cc1,–,10.6 µM (active)
O=C(O)c1cccc(Oc2ccccc2)c1,0.0527%,–
CCN(CC)c1ccc(C(=C2C=CC(=[N+](CC)CC)C=C2)c2ccc(S(=O)(=O)O)cc2S(=O)(=O)[O-])cc1,-15%,–
CC(C)(C)S,-1.5%,–
CCCCCCCCCCCCCCN(C)C,1.09% [at 19 µM],–
CC1CCCC(=O)C1=O (stereo not given),2.18%,–
CC(C)(O)c1coc(S(=O)(=O)NC(=O)Nc2c3c(cc4c2CCC4)CCC3)c1,2.79%,–
CNCc1ccc(NC(=O)c2c[nH]c3c2C(=O)CCC3)cc1,-7.25%,–
CC1=CC[C@@]23C[C@@H]1C(C)(C)[C@@H]2CC[C@H]3C,-0.854%,–
CCC(Cl)CC(Cl)C(Cl)C(Cl)C(Cl)C(C)Cl (stereo not given),-16.4% [at 19 µM],–
NC(=O)c1ccccc1[N+](=O)[O-],0.342%,–
O=CNNC=O,-0.473%,–
O=C1CC[C@@H](C(=O)O)N1,-0.312% [at 42.5 µM],–
CC(C)COC(=O)c1ccc(O)cc1,5.08%,–
CC(=O)OC(C)C[N+](C)(C)C (stereo not given),-1.38% [at 42.5 µM],–
CC(=O)N[C@@H](Cc1ccc(O)cc1)C(=O)O,0.354% [at 42.5 µM],–
CCN(CC)c1cccc(O)c1,0.416%,–
CCN(CC)CCOc1ccccc1C(=O)CCc1ccccc1,0.02% [at 42.5 µM],–
CC(=O)OCCC(C)CC(C)(C)C (stereo not given),0.336%,–

# From PubChem BioAssay (Tox21)
